Source: the supplement of paper PMC3334620
The full ranking holds about 33,000 sequences; the median of “E-score (-0.5 to 0.5)” is about -0.021, and the highest 2% start at about 0.32. The sample holds the highest values, similar sequences and a random draw of the others, so the mix is not that of the screen.

target: T1, Zap1 (UniProt P47043); experiment: PBM E-score (8-mer binding enrichment) (E-score (-0.5 to 0.5)); higher = stronger / more preferred TF binding; details: protein concentration: 200 nM; construct: GST-full length
T1 sequence: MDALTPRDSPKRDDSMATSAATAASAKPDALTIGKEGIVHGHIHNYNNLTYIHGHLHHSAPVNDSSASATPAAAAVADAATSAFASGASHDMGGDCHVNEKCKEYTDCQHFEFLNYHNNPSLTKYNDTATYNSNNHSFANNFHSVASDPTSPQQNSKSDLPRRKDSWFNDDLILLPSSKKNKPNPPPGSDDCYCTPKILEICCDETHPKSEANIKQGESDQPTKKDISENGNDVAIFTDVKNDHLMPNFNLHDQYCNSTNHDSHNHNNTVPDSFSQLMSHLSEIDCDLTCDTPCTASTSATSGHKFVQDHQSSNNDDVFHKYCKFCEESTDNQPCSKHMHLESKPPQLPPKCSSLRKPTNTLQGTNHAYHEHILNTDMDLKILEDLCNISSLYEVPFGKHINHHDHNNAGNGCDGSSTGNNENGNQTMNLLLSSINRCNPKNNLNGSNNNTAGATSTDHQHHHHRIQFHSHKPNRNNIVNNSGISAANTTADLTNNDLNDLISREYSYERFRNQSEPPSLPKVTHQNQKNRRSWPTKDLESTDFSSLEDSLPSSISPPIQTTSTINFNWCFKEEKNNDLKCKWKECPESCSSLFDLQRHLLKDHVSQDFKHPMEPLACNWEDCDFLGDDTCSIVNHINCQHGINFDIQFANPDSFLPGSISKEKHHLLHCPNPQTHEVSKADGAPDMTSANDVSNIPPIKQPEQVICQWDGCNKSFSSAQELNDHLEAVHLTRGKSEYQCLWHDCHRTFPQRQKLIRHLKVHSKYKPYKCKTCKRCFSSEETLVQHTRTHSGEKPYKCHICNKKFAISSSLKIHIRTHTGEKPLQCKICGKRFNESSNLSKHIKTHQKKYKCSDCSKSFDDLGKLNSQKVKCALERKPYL
Method in brief: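 Full-length yeast transcription factors or their DNA-binding domains, GST-tagged and expressed with PURExpress, were applied at about 100-200 nM to universal all-10-mer Agilent arrays. These arrays had been made double-stranded by primer extension on fresh or once-stripped slides. Detection used fluorescent anti-GST, normalisation used masliner, and E-scores for ungapped eight-base words pooled with reverse complements came from the Universal PBM Analysis Suite.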

Row | Sequence | PBM E-score
1 | ATAACAGC | -0.0193
2 | GCAGGTAA | 0.173
3 | AATGAATG | 0.0096
4 | AAACCCAT | 0.253
5 | AACCCGAT | 0.31
6 | ACCCTTAA | 0.443
7 | GAATGGAC | 0.0207
8 | AGAGACCA | 0.121
9 | GGATAACA | -0.0812
10 | CCTTCATA | 0.102
11 | ACTTCTCT | -0.0321
12 | ACCCTCAT | 0.267
13 | CCCTGCGA | 0.0758
14 | ACGTTGAG | -0.0801
15 | ACAACCCT | 0.443
16 | AACGGTTA | 0.397
17 | GGGTCCAC | -0.0924
18 | ATTGGGAG | -0.0694
19 | AAGACCCG | 0.0601
20 | ACAAGAGA | -0.043
21 | CCCCCACC | -0.378
22 | ACCATCGT | -0.0674
23 | ACAGAGTA | -0.0251
24 | GAGTACCA | 0.247
25 | CCACCTTA | 0.342

Row | Sequence | PBM E-score
26 | CCAGAGTC | 0.0266
27 | AAGACCGC | 0.0669
28 | AGGTACGA | -0.0106
29 | GTATAGCA | -0.104
30 | TAACCATA | 0.44
31 | GCTCGAGC | -0.169
32 | CTCTTGCA | -0.161
33 | ATGTCATC | -0.123
34 | CGGTTAGC | 0.151
35 | CCGGCCTC | -0.0295
36 | CCCTACGC | -0.17
37 | ACGGTCAT | 0.359
38 | GTAACAAC | 0.234
39 | CGGTCACA | 0.163
40 | ACTACCTC | 0.356
41 | CCGACCTC | -0.0902
42 | AACCCCGT | 0.277
43 | ATTTTTTC | 0.0779
44 | TACCTCCA | 0.303
45 | ACAACCAC | 0.361
46 | GACTCGGA | -0.237
47 | CCCCTACG | -0.117
48 | CAAGGTCG | 0.263
49 | AGCAACAG | -0.195
50 | ACTCACCC | -0.0932

Row | Sequence | PBM E-score
51 | GGCGGTAA | 0.125
52 | TCAGCTCA | -0.00847
53 | ATTGGCAG | -0.219
54 | AAGGTAAT | 0.322
55 | CATAGAGC | -0.238
56 | AACTTGAG | -0.143
57 | CATCAGGA | 0.0932
58 | AGGTCAGA | 0.149
59 | AGACCCTG | 0.253
60 | GGTTATAC | 0.461
61 | ACGGTTTC | -0.0123
62 | CACCCTCA | 0.257
63 | TAACCCCA | 0.424
64 | GTGACCAA | 0.305
65 | CACCCTAA | 0.369
66 | AACCAGGT | 0.201
67 | GTGGTTTA | 0.213
68 | AAGACCCC | 0.323
69 | ACAATACC | 0.252
70 | GCGGGTAA | 0.106
71 | GATTAACC | 0.173
72 | GGGTACTA | 0.335
73 | GTGCTGTA | -0.06
74 | GGGGTTAA | 0.403
75 | CATGAAAC | 0.0838

Row | Sequence | PBM E-score
76 | AAGGTCAC | 0.417
77 | GCCCTCTA | -0.245
78 | AAGTACGC | -0.152
79 | AAGAGCTA | -0.0268
80 | AGAACCCC | 0.294
81 | AGCCTTGG | -0.208
82 | TCAAAAAA | 0.202
83 | ATAGGTAC | 0.36
84 | GGGGTCAC | 0.428
85 | AGTAATAT | 0.178
86 | CCCCTCCC | 0.0739
87 | GAGGGTAC | 0.374
88 | AACTGTCT | -0.105
89 | GCCCAGAA | -0.0621
90 | AGTGGGAA | 0.022
91 | GGTTGTAA | 0.278
92 | ATCCTAAG | -0.00974
93 | AACGGTTG | 0.123
94 | GTGAGTCA | -0.0169
95 | AGAGGGTA | 0.29
96 | CATGGTTA | 0.415
97 | AAAATGTG | -0.0329
98 | CGCCTTCA | -0.26
99 | ACCTCTCA | 0.344
100 | AACTTTAT | 0.0578

Row | Sequence | PBM E-score
101 | CGTCCTCA | -0.162
102 | CAATTGAC | -0.0961
103 | CGTTAGCC | -0.0813
104 | GGTAGTAC | 0.248
105 | ACTACCCA | 0.291
106 | CCCCACCA | 0.119
107 | ACCCCCTA | -0.354
108 | ATCGTGCG | 0.158
109 | CCCCTAGA | 0.147
110 | GTTATAAC | 0.401
111 | ATGGTTAA | 0.357
112 | AGGGTTCA | 0.146
113 | TAAGGGGA | 0.00031
114 | GCAAGGTA | 0.265
115 | AAACTTCA | 0.00932
116 | ACGTTAAA | 0.101
117 | GAATGACC | 0.338
118 | TAAACCGA | -0.0627
119 | CCGATAGC | -0.225
120 | AACCCGGG | 0.324
121 | TACCACTA | 0.179
122 | CGCTTTGA | 0.0708
123 | CCCCAGGG | 0.319
124 | AGCAACCG | -0.0288
125 | ACGGGTTA | 0.408

Row | Sequence | PBM E-score
126 | CTACTCGC | -0.18
127 | AAGGTATT | 0.199
128 | CGGTGACA | 0.193
129 | GTACCCTA | 0.413
130 | AGTTAGTA | -0.00813
131 | ACAAACCG | 0.027
132 | ACCATTCT | 0.0676
133 | TCCGCGAA | 0.05
134 | CGGTCACC | 0.276
135 | ACCACCGA | 0.172
136 | GATGGCAA | -0.0776
137 | CGGACCCA | 0.195
138 | CAGGTTGG | 0.0671
139 | AACCTCTA | 0.351
140 | GCTTTGCC | -0.379
141 | TGGTAACA | 0.0812
142 | CCAGGTTA | 0.382
143 | GGCGATCA | -0.283
144 | AATTCGAG | -0.131
145 | GGTGTCAC | 0.0261
146 | TATGTGGA | -0.0214
147 | ATGGGGCG | -0.129
148 | ACCCTGCG | 0.422
149 | AGTGCGAA | -0.172
150 | AATTAATA | 0.332

Row | Sequence | PBM E-score
151 | AAGGGTAC | 0.426
152 | CGCTCACG | -0.0384
153 | AAGTAACA | -0.0158
154 | TTCTTAAA | -0.028
155 | AGGTGCAA | 0.0924
156 | TACTGGGA | 0.0284
157 | CAAGGTCC | 0.151
158 | AGCAGCCT | -0.168
159 | GAGAGCAA | -0.227
160 | AACGGGTA | 0.375
161 | CAATCCAG | -0.0505
162 | AAAATAAC | 0.21
163 | ATAACTCC | 0.128
164 | AGAAGCTA | -0.265
165 | CACCCGCA | -0.0495
166 | CCTTTAAC | 0.352
167 | GATAACCC | 0.47
168 | GGTAACCA | 0.461
169 | AGGAACCA | 0.0162
170 | TAAACCTA | 0.137
171 | AACCAAAA | 0.364
172 | CAAAGGTG | 0.0139
